Results from PubChem BioAssay AID431 (Sanford-Burnham Center for Chemical Genomics, 2006).
Out of some 63,000 compounds screened, about 1,100 (1.7%) were called active.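 How the source made its calls: active means compounds whose percent cytotoxicity in the single-dose primary screen, scaled between solvent and toxic-drug controls, exceeds 50; inactive means the rest.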 The entries come from a sample that favours actives as a whole. Entries with a potency or affinity are not part of this list.

Assay: viability loss of HPDE-C7K cells – cell-based, fluorescence, HTS, primary screen (AID 431);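 further: 0% = DMSO solvent wells and 100% = doxorubicin-treated wells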
Details: HPDE-C7K KRASV12 cells, Alamar Blue viability, 48 h; at 10 µM; stronger effect = higher value

SMILES | cytotoxicity
COC(=O)C(C)NS(=O)(=O)c1ccc(NC(C)=O)cc1 (stereo not given) | -26.3% (inactive)
COc1ccc(C(C)(C)C)cc1NC(=O)Nc1ccc2c(c1)OCO2 | 50.7% (active)
c1nc(NCCN2CCOCC2)c2sc3nc(N4CCOCC4)c4c(c3c2n1)CCC4 | 18.4% (inactive)
CN1CCc2ccccc2C1C1CCNCC1 (stereo not given) | 1.4% (inactive)
Cn1c(=O)n(C)c2cc(NC(=O)CSc3nnc(-c4ccccc4O)n3-c3ccccc3)ccc21 | 12.8% (inactive)
Cn1nnnc1SCC(=O)N1CCc2ccccc2C1 | -12.2% (inactive)
O=C(Nc1ccc(-c2nc3ccccc3o2)cc1)C1CCCO1 (stereo not given) | 5.9% (inactive)
Cn1c(=O)c(C(=O)NC2CCCCCCC2)c(O)c2ccccc21 | 13.6% (inactive)
CCCC(=O)N1CCN(c2ccc(NC(=O)c3cc4ccccc4o3)cc2)CC1 | -19% (inactive)
CCN1CCN(C2CCN(C(C)=O)CC2)CC1 | 5.4% (inactive)
COc1ccc(CCNC(=O)COc2ccc(S(=O)(=O)N3CCOCC3)cc2)cc1 | 8.2% (inactive)
CCc1ccccc1N(C(=O)c1cccs1)C1C=CS(=O)(=O)C1 (stereo not given) | -8.1% (inactive)
N#Cc1c(N)oc(-c2ccccc2)c1-c1ccccc1 | -9.5% (inactive)
O=C1CC(C(=O)Nc2ccccc2C(=O)O)C(c2ccccc2)O1 (stereo not given) | -6.7% (inactive)
OCC(CO)(CO)N=Cc1c(O)ccc2ccccc12 | 68% (active)
COC(=O)c1c(NC(=O)c2ccoc2C)sc2c1CCC2 | -18% (inactive)
CCSc1nnc(NC(=O)c2cc(C)oc2C)s1 | 10.1% (inactive)
COC(=O)COc1ccc(S(=O)(=O)Nc2cc(OC)ccc2OC)cc1 | 0% (inactive)
CC1CCCN(C(=O)c2ccc3nc[nH]c3c2)C1 (stereo not given) | -23.2% (inactive)
CC(C)(C)NC(=O)C1N(c2cccnc2)C(=O)C2C(C(=O)Nc3ccccc3)C3(C)C=CC21O3 (stereo not given) | -15.4% (inactive)
Cc1[nH]nc(-c2ccc(O)cc2O)c1-c1ccc(Cl)cc1 | 53.9% (active)
Cc1cc2nc(NC3=NCN(Cc4ccc5c(c4)OCO5)CN3)nc(C)c2cc1C | 90% (active)
Cc1ccc(C)c(N(CC(=O)NCc2ccc3c(c2)OCO3)C(=O)CCC(=O)Nc2ccccn2)c1 | -28% (inactive)
Cc1ccc2oc(-c3cccc(NC(=O)C4CCCO4)c3)nc2c1 (stereo not given) | 3.3% (inactive)

SMILES | cytotoxicity
CCOc1ccc2nc(C(C)O)[nH]c2c1 (stereo not given) | 5.3% (inactive)
COc1ccc(-n2ccnc2SCC(=O)NCc2ccc3c(c2)OCO3)cc1 | 3.4% (inactive)
COCCn1c(N)c(C(=O)NCc2cccs2)c2nc3ccccc3nc21 | 9.2% (inactive)
COc1ccc(-c2nnc(COc3ccc4ccccc4c3)o2)cc1OC | -1.8% (inactive)
COc1ccccc1NC(=O)COc1ccc(C(=O)OCC(=O)N2CCCC2=O)cc1OC | -27.1% (inactive)
Cc1cc(-c2ccccc2)nc(=O)[nH]1 | -3% (inactive)
O=C(NCc1ccccn1)C1CCN(S(=O)(=O)c2cccs2)CC1 | -6.5% (inactive)
Cc1cc(NCCCN2CCOCC2)n2ncc(-c3ccc(Cl)cc3)c2n1 | 23.7% (inactive)
Cc1cc(NS(=O)(=O)c2ccc(C3CCCCC3)cc2)no1 | -3% (inactive)
CCOc1cc(N2CCOCC2)c(OCC)cc1NC(=O)Cc1ccc(OC)c(OC)c1 | -1.4% (inactive)
CCS(=O)(=O)N1CCN(c2ccccc2F)CC1 | -12.1% (inactive)
CCOC(=O)c1cccc(NC(=O)CSc2nc3ccccc3c(=O)n2CC)c1 | -11.5% (inactive)
CCC(C)n1nccc1NC(=O)C(C)OC(=O)c1cc2ccccc2[nH]1 (stereo not given) | 7% (inactive)
Cc1cc(N2C(=O)C(=O)/C(=C(/O)c3ccc(Cl)cc3)C2c2cccc(Br)c2)no1 (stereo not given) | 60.6% (active)
Cc1ccc2nc(NCc3ccccc3)[nH]c2c1 | 85% (active)
COc1cc(NC(=O)NCc2ccncc2)cc(OC)c1OC | -5.3% (inactive)
Cn1c(=O)oc2cc(S(=O)(=O)NC3CCCc4ccccc43)ccc21 (stereo not given) | -4% (inactive)
Cc1ccccc1NC(=O)N1C2CCCC1CC(NC(=O)C(C)(C)C)C2 (stereo not given) | -3.9% (inactive)
O=S(=O)(Nc1ccc(S(=O)(=O)N2CCOCC2)cc1)c1ccccc1 | 7.6% (inactive)
COC(=O)c1ccc(NS(=O)(=O)c2ccc(OC)cc2)cc1 | -10.3% (inactive)
CCOC(=O)c1cc(-c2ccco2)nc2c1c(C)nn2-c1ccccc1 | -7.1% (inactive)
Cc1cc(=O)[nH]c2ccccc12 | -5.7% (inactive)
COc1ccc(N2CC(O)=C(c3nc4ccccc4s3)C2=N)cc1 | 9.4% (inactive)
Cc1c(/C=N/n2cnnc2)c2ccccc2n1CCOc1ccccc1 | 43.4% (inactive)

SMILES | cytotoxicity
Cc1c(NC(=O)Nc2cccc(Cl)c2)c(=O)n(-c2ccccc2)n1C | -10.4% (inactive)
CCCCn1cnc2sc3c(c2c1=N)CCCC3 | -7.6% (inactive)
O=C(NC1CCCCC1)N1CCC(n2c(=O)[nH]c3ccccc32)CC1 | -0.1% (inactive)
O=C(CSc1nnc(Cc2ccccc2)o1)N1CCc2ccccc21 | -9.6% (inactive)
O=C(NC1CCCC1)c1sc(=S)n2c1[nH]c(=O)c1ccccc12 | 68.9% (active)
CCc1cc2c(N3CCN(c4ccccc4)CC3)ncnc2s1 | 91.1% (active)
Cn1nnnc1SCCNCc1cccc2ccccc12 | -3% (inactive)
CC(=O)Nc1ccc(S(=O)(=O)c2ccc(N)cc2)cc1 | -14.7% (inactive)
CCn1c(SCC(=O)c2ccc(Cl)cc2)nnc1-c1ccoc1C | 12.2% (inactive)
CCOC(=O)N1CCN(C(=O)Cn2nc(C)c3sc4ccccc4c3c2=O)CC1 | -5% (inactive)
NC(=O)c1ccsc1NC(=O)c1nc(-c2ccccc2)n(-c2ccccc2)n1 | 9.4% (inactive)
N#C/C(=C(\O)c1ccco1)c1ccccn1 | -1.4% (inactive)
CCOc1ccc(-c2c(C#N)c(N)nc3c2c(=O)n(C)c(=O)n3C)cc1OC | -3.8% (inactive)
COc1cc(NC(=O)C2C3C=CC(C3)C2C(=O)O)c(OC)cc1Cl (stereo not given) | 2.1% (inactive)
COc1ccc(C2C(C(=O)Nc3ccccc3OC)=C(C)Nc3ncnn32)cc1 (stereo not given) | -6.4% (inactive)
Cc1nc(Nc2nc(-c3ccccc3)cc(=O)[nH]2)nc2ccccc12 | 68.2% (active)
O=C(CN1C(=O)CCSc2ccccc21)Nc1ccccc1 | -22.3% (inactive)
CCOc1ccccc1NC(=O)CN(c1ccc(OC)cc1)S(=O)(=O)c1c(C)noc1C | 52.8% (active)
c1ccc2c(c1)ncn2Cc1nnc2sc(-c3ccncc3)nn12 | 0.8% (inactive)
O=C(c1ccc(Cn2cc(Br)cn2)cc1)N1CCN(c2ccccc2)CC1 | 54.2% (active)
O=C(CSc1ncc(-c2ccc(F)cc2)[nH]1)Nc1cccc(O)c1 | 25.6% (inactive)
COCCN(C(=O)Cc1cccs1)c1nnc(-c2ccncc2)s1 | -16.9% (inactive)
COc1ccc(-n2nnc3c(SCC(=O)NCC4CCCO4)ncnc32)cc1 (stereo not given) | 2.8% (inactive)
CC(=O)c1ccccc1OC(=O)c1ccco1 | -0.8% (inactive)

SMILES | cytotoxicity
COc1cc(OC)cc(-n2nnnc2SCC(=O)N2CCCC2)c1 | -16% (inactive)
O=C(CCn1c(=O)c2sccc2n(CC(=O)OCc2ccccc2)c1=O)NCc1ccco1 | -12.9% (inactive)
Cc1ccc(C(=O)Nc2nc3ccccc3n2CCN2CCCC2)cc1 | -3.5% (inactive)
CCOC(=O)c1[nH]c2ccc(OCC)cc2c1NC(=O)CN1CCN(c2ccccc2)CC1 | 7.4% (inactive)
COc1cc(NS(=O)(=O)c2ccc(C)cc2)c2ncccc2c1 | 69.8% (active)
CCOC(=O)c1ccc(CNC(=O)c2cc3cccc(OC)c3oc2=O)o1 | -2.4% (inactive)
COC(=O)C1=C(C)N(c2ccc(F)c(Cl)c2)C(=O)C1 | 0.2% (inactive)
O=C(c1ccc(CN2CCc3ccccc3C2)cc1)N1CCCCC1 | -21.9% (inactive)
Cc1cccc(S(=O)(=O)Nc2cccc(-c3cn4ccsc4n3)c2)c1 | 31.3% (inactive)
O=C(c1ccc(COc2ccccc2Cl)o1)N1CCN(Cc2ccc3c(c2)OCO3)CC1 | 65.1% (active)
CC(=O)C1=C(C)NC(SCC(=O)c2ccccc2)=C(C#N)C1CC(C)C (stereo not given) | 3.7% (inactive)
COc1cccc(C(=O)Nc2ccc(C)cc2)c1 | 4.1% (inactive)
Cc1onc(-c2ccccc2)c1C(=O)N1CCCN(C(=O)c2c(-c3ccccc3)noc2C)CC1 | -5.2% (inactive)
COc1ccc(C2N(c3ccc(F)cc3)C(=O)C3CCCN32)cc1 (stereo not given) | -2.8% (inactive)
O=C(O)COc1ccc(Oc2ccccc2)cc1 | 10.4% (inactive)
CC(=O)N1CCc2cc(S(=O)(=O)NC(CC(C)C)C(=O)Nc3ccc4c(c3)OCCO4)ccc21 (stereo not given) | 7.7% (inactive)
Oc1ccc(CNc2ccccc2)c2cccnc12 | 44.4% (inactive)
CCCn1c(=O)c(C(=O)Nc2nnc(C)s2)c(O)c2ccccc21 | 62.2% (active)
CC1(C)Cc2c(C#N)c(N3CCN(C(=O)c4ccco4)CC3)nc(-c3ccco3)c2CS1 | 44.2% (inactive)
CCc1c(C)nc(Nc2nc(C)c3cc(OC)ccc3n2)[nH]c1=O | 49.1% (inactive)
COc1cccc(-c2nnc(NC(=O)c3ccc(S(=O)(=O)N4CCOCC4)cc3)o2)c1 | 1% (inactive)
COC(=O)Cn1c(CN2CCN(c3ccc(F)cc3)CC2)nc2c1c(=O)n(C)c(=O)n2C | 0.6% (inactive)
O=C(Nc1ccc(C(=O)Oc2ccccc2)c(O)c1)c1ccco1 | -1.3% (inactive)
